Assay results published in PubChem BioAssay (NCI).
The panel holds about 83,000 compounds, 20% with a hit somewhere; the sample as a whole holds those more often.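 96-well plates, one dose, 48 hours. Percent growth reported; active if below 10.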 The source made the active and inactive calls.

Assays:
Experiment in all cases: NCI-60 one-dose screen, 48 h (100 = growth as untreated, 0 = no growth, -100 = all killed)
Details in all cases: 10 µM unless noted
T-47D breast = tested on: T-47D breast
BT-549 breast = tested on: BT-549 breast
MDA-MB-435 melanoma = tested on: MDA-MB-435 melanoma
SW-620 colon = tested on: SW-620 colon
MCF7 breast = tested on: MCF7 breast
HCT-116 colon = tested on: HCT-116 colon
HCC-2998 colon = tested on: HCC-2998 colon
KM12 colon = tested on: KM12 colon

Measured: growth

CCCCCc1ccc(S(=O)(=O)Nc2cc(-c3csc(NC(C)=O)n3)ccc2N2CCN(C)CC2)cc1
inactive: T-47D breast 58.8% | BT-549 breast 63.9% | KM12 colon 74.1%
active: MDA-MB-435 melanoma -45.4% | SW-620 colon -25.9% | MCF7 breast 9.36% | HCT-116 colon 3.98% | HCC-2998 colon -26.9%

CCSc1ccnc(N)n1
inactive: T-47D breast 104% | BT-549 breast 117% | MDA-MB-435 melanoma 112% | SW-620 colon 106% | MCF7 breast 104% | HCT-116 colon 106% | HCC-2998 colon 116% | KM12 colon 108%

COc1cc2c(cc1-c1c(C)noc1C)ncc1nc(CN3CCOCC3)n([C@H](C)COC(F)F)c12
inactive: T-47D breast 13% | BT-549 breast 55.5% | MDA-MB-435 melanoma 35.8% | SW-620 colon 62.9% | MCF7 breast 13.2% | HCT-116 colon 41.3% | HCC-2998 colon 32% | KM12 colon 34.9%

CN(C)c1ccc(/C=N\NC(=O)c2ccc3nc(-c4ccc(Cl)cc4)[nH]c3c2)cc1
inactive: T-47D breast 59.4% | BT-549 breast 106% | MDA-MB-435 melanoma 93.9% | SW-620 colon 46.3% | MCF7 breast 17.4% | HCT-116 colon 48.6% | HCC-2998 colon 79% | KM12 colon 64.9%

O=S(=O)(Nc1ccc2ccccc2c1)c1ccc(-c2cnc(C3CC3)o2)cc1
inactive: T-47D breast 29.8% | BT-549 breast 62.6% | SW-620 colon 24.3% | MCF7 breast 22.1% | HCT-116 colon 25.4% | HCC-2998 colon 64.3% | KM12 colon 24.7%
active: MDA-MB-435 melanoma -30.2%

Nc1cc(-c2ccc(Cl)cc2)nn1-c1nnc(/C=C/c2ccco2)c(=O)[nH]1
inactive: T-47D breast 62.7% | BT-549 breast 72% | MDA-MB-435 melanoma 62.8% | SW-620 colon 49.3% | MCF7 breast 45.9% | HCT-116 colon 41% | HCC-2998 colon 48.5% | KM12 colon 56%

O=C(C[C@]1(O)C(=O)Nc2ccc(Br)cc21)c1ccco1
inactive: T-47D breast 104% | BT-549 breast 109% | MDA-MB-435 melanoma 112% | SW-620 colon 95.5% | MCF7 breast 94.2% | HCT-116 colon 105% | HCC-2998 colon 115% | KM12 colon 101%

CN1CCN(c2ccc(NC3=CC(=O)c4ncncc4C3=O)cc2)CC1
active: T-47D breast -48.2% | BT-549 breast -90.9% | MDA-MB-435 melanoma -90.3% | SW-620 colon -64.1% | MCF7 breast -64.3% | HCT-116 colon -53.6% | HCC-2998 colon -78.2% | KM12 colon -75.9%

Nc1ccc(-c2ccncc2)cc1NC(=O)N1CCCC1
inactive: T-47D breast 81.9% | BT-549 breast 104% | MDA-MB-435 melanoma 96.3% | SW-620 colon 98.2% | MCF7 breast 87% | HCT-116 colon 86.8% | HCC-2998 colon 94.4% | KM12 colon 94.6%

COc1ccc(/C=C2\c3cc(OC)c(OC)c(OC)c3CC[C@@H]2O)cc1F
inactive: T-47D breast 43.6% | BT-549 breast 23% | SW-620 colon 28% | MCF7 breast 18.4% | HCC-2998 colon 35.7% | KM12 colon 22.9%
active: MDA-MB-435 melanoma -35.6% | HCT-116 colon 8.9%

CCCn1c(=S)sc2c(NNC(C)=O)nc(C)nc21
inactive: T-47D breast 78.9% | BT-549 breast 110% | MDA-MB-435 melanoma 115% | SW-620 colon 101% | MCF7 breast 95.9% | HCT-116 colon 95.3% | HCC-2998 colon 94.8% | KM12 colon 97%

COC(=O)c1c2c(c(C)[n+]([O-])c1C)C(=O)C(NCc1ccccc1)=CC2=O
inactive: BT-549 breast 71.5% | HCC-2998 colon 16.9% | KM12 colon 26.4%
active: T-47D breast 5.63% | MDA-MB-435 melanoma -61.4% | SW-620 colon 9.9% | MCF7 breast -33.9% | HCT-116 colon 7.3%

Nc1nc(C(=O)N/N=C/c2ccc(F)cc2)nn1-c1ccc(S(N)(=O)=O)cc1
inactive: T-47D breast 99.3% | BT-549 breast 114% | MDA-MB-435 melanoma 100% | SW-620 colon 99.2% | MCF7 breast 98.8% | HCT-116 colon 101% | HCC-2998 colon 107% | KM12 colon 96.7%

O=C(c1c[nH]c2ccccc12)c1n[nH]c(=S)n1-c1ccc([N+](=O)[O-])cc1
inactive: T-47D breast 40.4% | BT-549 breast 117% | MDA-MB-435 melanoma 104% | SW-620 colon 100% | MCF7 breast 63.3% | HCT-116 colon 90.3% | HCC-2998 colon 58.5% | KM12 colon 67.4%

COc1ccc(Oc2ccc(/C=C/C(=O)c3cc4ccccc4oc3=O)cc2)cc1
inactive: T-47D breast 84.6% | BT-549 breast 81% | MDA-MB-435 melanoma 89.3% | SW-620 colon 103% | MCF7 breast 25.9% | HCT-116 colon 56.6% | HCC-2998 colon 108% | KM12 colon 85.9%
